# Reference: PubChem BioAssay (Tox21)
# Several values for one entry are separate records, joined by “and”; a condition that tells them apart may be missing. Equal entries are not always repeated. Records with an inconclusive call do not appear. Activity calls are given as the source filed them. Calls come from the whole dose curve; as a rule, active = well fitted inhibition curve with a large enough effect in the repeat runs; inconclusive = weak or mixed curves; inactive = no such curve, though single readings can be large or run the other way.
# Molecular target: Cytochrome P450 2C19 (Homo sapiens) (UniProt P33261)
# Assay: Cytochrome P450 Family 2 Subfamily C Member 19 (CYP2C19) small molecule antagonists: luciferase reporter qHTS assay (AID 1671197); note: nearly all actives have a fitted effect of over 65% in size
# Settings: P450-Glo CYP2C19 enzyme, luciferin luminescence, 1 h; series mostly up to 115 µM; activity change, negative = inhibition: at the top concentration
# In short: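 Relative luminescence units recorded 20 min after the detection reagent stopped a 1 h, 37C CYP2C19 reaction on proluciferin substrate, which was started by NADPH regeneration following 10 min room-temperature compound preincubation; ketoconazole positive control.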
# % is set by controls: 0 for no effect and ±100 for the full control effect; potency is the fitted concentration of half-maximal effect.
# Chain of Cytochrome P450 2C19 (Homo sapiens) (P33261 whole entry, looked up): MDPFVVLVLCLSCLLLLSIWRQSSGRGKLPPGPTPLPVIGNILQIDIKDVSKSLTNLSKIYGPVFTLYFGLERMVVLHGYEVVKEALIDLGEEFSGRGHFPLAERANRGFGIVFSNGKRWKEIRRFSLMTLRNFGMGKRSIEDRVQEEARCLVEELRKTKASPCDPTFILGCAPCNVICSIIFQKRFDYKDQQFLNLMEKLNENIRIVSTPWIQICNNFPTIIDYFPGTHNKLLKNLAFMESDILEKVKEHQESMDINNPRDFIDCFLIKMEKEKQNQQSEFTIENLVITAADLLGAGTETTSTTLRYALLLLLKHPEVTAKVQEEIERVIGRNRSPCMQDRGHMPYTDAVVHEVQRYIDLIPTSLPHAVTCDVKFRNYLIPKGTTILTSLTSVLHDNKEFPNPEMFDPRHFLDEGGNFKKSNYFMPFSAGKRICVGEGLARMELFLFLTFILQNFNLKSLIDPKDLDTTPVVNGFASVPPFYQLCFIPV
SMILES,"activity change, negative = inhibition",Potency
O=c1c(O)c(-c2ccc(O)cc2O)oc2cc(O)cc(O)c12,-3.27% (inactive),–
COc1cccc(OC)c1C(=O)O,-25.2% (inactive),–
O=C(/C=C/c1ccc(O)c(O)c1)O[C@@H](C(=O)O)[C@@H](OC(=O)/C=C/c1ccc(O)c(O)c1)C(=O)O,-6.87% (inactive),–
CNc1ccc([N+](=O)[O-])cc1,–,35.7 µM (active)
CCC(CC)C(C)CCOC(C)=O (configuration not stated),-22.6% (inactive),–
CCCCCCCCCCOC(=O)c1ccccc1C(=O)OCCCCCCCC,-8.05% (inactive),–
CCCCCc1ccc(Cl)cc1,14.2% (inactive),–
C[Si](Cl)(c1ccccc1)c1ccccc1,–,1.95 µM (active)
CCCCCCCCCCCCCCCC[N+](C)(C)CC,7.56% [at 52.9 µM] (inactive),–
COC(C)=O,-27% (inactive),–
CN(C)CCN1CCN(c2cccc(Cl)c2)C1=O,-5.3% [at 52.9 µM] (inactive),–
Nc1ccc(Oc2ccc(Cl)cc2)cc1,–,2.47 µM (active)
C1CCC(SSC2CCCCC2)CC1,-17.4% (inactive),–
C=CC(=O)Nc1cc2c(Nc3ccc(F)c(Cl)c3)ncnc2cc1OCCCN1CCOCC1,-5.02% [at 52.9 µM] (inactive),–
CC1=CCC(=C(C)C)CC1,–,79.6 µM (active)
O=c1[nH]c(=O)n([C@H]2C[C@H](O)[C@@H](CO)O2)cc1F,31.5% [at 52.9 µM] (inactive),–
CC(C)(C)c1ccc(C(O)CCCN2CCC(C(O)(c3ccccc3)c3ccccc3)CC2)cc1 (configuration not stated),48% [at 52.9 µM] (inactive),–
O=C(O)Cc1ccccc1Nc1c(Cl)cccc1Cl,30.6% [at 52.9 µM] (inactive),–
C=CCn1c(=O)n(CC=C)c(=O)n(CC=C)c1=O,–,1.12 µM (active)

SMILES,"activity change, negative = inhibition",Potency
C=CC(C)(CCC=C(C)C)OC=O (configuration not stated),–,20 µM (active)
CCCCCCCCCCCC(=O)OCC(C)OC(=O)CCCCC(=O)O (configuration not stated),-28.7% [at 52.9 µM] (inactive),–
C=C(C)C(=O)OCCCCCCCCCC,–,56.8 µM (active)
CN1CCN2c3ccccc3Cc3ccccc3C2C1 (configuration not stated),-11.3% [at 52.9 µM] (inactive),–
CC1(C)[C@@H](O)CC[C@]2(C)[C@H]3C(=O)C=C4[C@@H]5C[C@@](C)(C(=O)O)CC[C@]5(C)CC[C@@]4(C)[C@]3(C)CC[C@@H]12,9.09% (inactive),–
C=CCCC(=O)/C=C/C1C(C)=CCCC1(C)C (configuration not stated),–,17.8 µM (active)
CCCCOC(=O)CO,22.3% (inactive),–
CC(C)Cn1cnc2c(N)nc3ccccc3c21,10.1% [at 23.6 µM] (inactive),–
FC(F)(F)c1cccc(Cl)c1,–,69.7 µM (active)
CCC(COC(=O)CCS)(COC(=O)CCS)COC(=O)CCS,–,5.64 µM (active)
Cc1c(C)c2c(c(C)c1OC(=O)c1cccnc1)CC[C@@](C)(CCC[C@H](C)CCC[C@H](C)CCCC(C)C)O2,29.9% [at 52.9 µM] (inactive),–
CC(C(=O)O)c1ccc2c(c1)[nH]c1ccc(Cl)cc12 (configuration not stated),-8.46% [at 52.9 µM] (inactive),–
O=C(Oc1ccccc1)Oc1ccccc1,–,79.3 µM (active)
CC(C)OC(=O)C(O)(CC(=O)O)CC(=O)O,–,35.6 µM (active)
OC1CCCc2ccccc21 (configuration not stated),4.43% (inactive),–
CN(C)c1ccc(C(=C2C=CC(=[N+](C)C)C=C2)c2ccc(N(C)C)cc2)cc1,–,19.9 µM (active) and 22.4 µM (active) and 21.9 µM (active)
O=S(=O)(O)c1ccccc1/C=C/c1ccc(-c2ccc(/C=C/c3ccccc3S(=O)(=O)O)cc2)cc1,-23.1% (inactive),–
CCC(C)(CCC(C)C)C(=O)[O][Sn]([CH3])([CH3])[O]C(=O)C(C)(CC)CCC(C)C (configuration not stated),–,56.4 µM (active)

# Molecular target: Cytochrome P450 2C9 (Homo sapiens) (UniProt P11712)
# Assay: Cytochrome P450 Family 2 Subfamily C Member 9 (CYP2C9) small molecule antagonists: luciferase reporter qHTS assay (AID 1671198); note: nearly all actives have a fitted effect of over 50% in size
# Settings: P450-Glo CYP2C9 enzyme assay, luciferin luminescence; series mostly up to 115 µM; activity change, negative = inhibition: at the top concentration
# In short: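 Enzyme-substrate mix preincubated with compound 10 min at room temperature; reaction started with NADPH regeneration solution, 1 h 37C. Luminescent luciferin product read after 20 min detection reagent.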
# Chain of Cytochrome P450 2C9 (Homo sapiens) (P11712 whole entry, looked up): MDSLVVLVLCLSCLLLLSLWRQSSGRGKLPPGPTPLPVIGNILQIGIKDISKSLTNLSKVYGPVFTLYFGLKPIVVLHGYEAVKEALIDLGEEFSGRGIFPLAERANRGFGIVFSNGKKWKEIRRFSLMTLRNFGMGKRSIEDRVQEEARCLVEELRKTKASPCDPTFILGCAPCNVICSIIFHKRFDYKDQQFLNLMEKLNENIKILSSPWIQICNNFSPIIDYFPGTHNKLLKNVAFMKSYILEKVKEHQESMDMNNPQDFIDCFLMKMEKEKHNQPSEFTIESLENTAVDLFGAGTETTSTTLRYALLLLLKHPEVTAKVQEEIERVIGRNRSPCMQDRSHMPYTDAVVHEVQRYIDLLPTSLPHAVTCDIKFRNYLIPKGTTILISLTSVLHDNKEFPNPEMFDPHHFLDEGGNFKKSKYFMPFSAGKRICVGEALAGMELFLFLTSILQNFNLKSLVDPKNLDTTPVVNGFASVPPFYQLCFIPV
SMILES,Potency,"activity change, negative = inhibition"
O=c1c(O)c(-c2ccc(O)cc2O)oc2cc(O)cc(O)c12,21.1 µM (active),–
COc1cccc(OC)c1C(=O)O,–,-12.7% (inactive)
O=C(/C=C/c1ccc(O)c(O)c1)O[C@@H](C(=O)O)[C@@H](OC(=O)/C=C/c1ccc(O)c(O)c1)C(=O)O,–,-9.83% (inactive)
C[Si](Cl)(c1ccccc1)c1ccccc1,4.37 µM (active),–
COC(C)=O,–,2.58% (inactive)
CN(C)CCN1CCN(c2cccc(Cl)c2)C1=O,–,-0.374% [at 53 µM] (inactive)
Nc1ccc(Oc2ccc(Cl)cc2)cc1,12.4 µM (active),–
CC1=CCC(=C(C)C)CC1,39.9 µM (active),–
O=c1[nH]c(=O)n([C@H]2C[C@H](O)[C@@H](CO)O2)cc1F,–,4.86% [at 53 µM] (inactive)
C=CC(C)(CCC=C(C)C)OC=O (configuration not stated),35.6 µM (active),–
CCCCCCCCCCCC(=O)OCC(C)OC(=O)CCCCC(=O)O (configuration not stated),7.76 µM (active),–
CN1CCN2c3ccccc3Cc3ccccc3C2C1 (configuration not stated),–,-10.7% [at 53 µM] (inactive)
CC1(C)[C@@H](O)CC[C@]2(C)[C@H]3C(=O)C=C4[C@@H]5C[C@@](C)(C(=O)O)CC[C@]5(C)CC[C@@]4(C)[C@]3(C)CC[C@@H]12,–,2.17% (inactive)
CCCCOC(=O)CO,–,-8.14% (inactive)
CC(C)Cn1cnc2c(N)nc3ccccc3c21,–,-3.29% [at 23.6 µM] (inactive)
CCC(COC(=O)CCS)(COC(=O)CCS)COC(=O)CCS,28.3 µM (active),–
Cc1c(C)c2c(c(C)c1OC(=O)c1cccnc1)CC[C@@](C)(CCC[C@H](C)CCC[C@H](C)CCCC(C)C)O2,–,12.7% [at 53 µM] (inactive)
CC(C)OC(=O)C(O)(CC(=O)O)CC(=O)O,35.6 µM (active),–
OC1CCCc2ccccc21 (configuration not stated),–,11.8% (inactive)
CCC(C)(CCC(C)C)C(=O)[O][Sn]([CH3])([CH3])[O]C(=O)C(C)(CC)CCC(C)C (configuration not stated),25.2 µM (active),–
